Data published in PubChem BioAssay (EPA / NIEHS).
Results filed as inconclusive are left out. Activity calls are given as the source filed them. The calls were made as follows, unless noted: active = hit-call score of the fitted dose curve at least 0.9, where 1 is the maximum; inconclusive = response in the unintended direction; inactive = score below 0.9.

Assays:
[1] = target: Oxysterols receptor LXR-alpha (Homo sapiens) (UniProt Q13133); assay: ATG_LXRa_TRANS: Attagene TRANS-FACTORIAL HepG2 Assay for human Liver X Receptor alpha (LXRa) (AID 2282980); details: HepG2 Attagene TRANS reporter, LXRa transactivation
Chain of Oxysterols receptor LXR-alpha (Homo sapiens) (Q13133 whole entry, looked up): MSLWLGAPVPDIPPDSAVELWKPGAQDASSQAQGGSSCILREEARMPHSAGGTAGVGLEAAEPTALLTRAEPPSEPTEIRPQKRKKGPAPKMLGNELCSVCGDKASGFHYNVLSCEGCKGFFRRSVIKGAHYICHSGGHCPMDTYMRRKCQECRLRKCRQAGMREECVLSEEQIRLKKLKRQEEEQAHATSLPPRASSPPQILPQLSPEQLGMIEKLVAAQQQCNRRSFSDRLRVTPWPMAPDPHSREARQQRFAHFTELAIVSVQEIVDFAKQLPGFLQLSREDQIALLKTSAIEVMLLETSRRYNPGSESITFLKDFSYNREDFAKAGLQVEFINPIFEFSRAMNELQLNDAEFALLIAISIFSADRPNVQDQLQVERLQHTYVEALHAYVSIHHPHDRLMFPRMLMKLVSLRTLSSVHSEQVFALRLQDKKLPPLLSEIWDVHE
Outline: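 Transient HepG2 transfectants, 24 h dosing, RT-PCR/CE mRNA reporter quantitation; gain-of-signal vs DMSO.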

[2] = ATG_M_32_TRANS: Attagene TRANS-FACTORIAL HepG2 Assay for M32 Transcription Factor (Internal Marker) (AID 2282984); details: HepG2 Attagene TRANS M32 internal marker reporter;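 also: transcript level of a background control reporter unit measured by RT-PCR and capillary electrophoresis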
Outline: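 Internal background reporter in transfected HepG2: after 24 h chemical exposure, RNA reverse-transcribed, reporter cDNA amplified, fluorescently labelled and HpaI-cut, then sized by capillary electrophoresis. Gain of signal fitted against DMSO control.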

[3] = target: Nuclear receptor subfamily 4 group A member 2 (Homo sapiens) (UniProt P43354); assay: ATG_NURR1_TRANS: Attagene TRANS-FACTORIAL HepG2 Assay for human Nuclear Receptor Related Protein 1 (NURR1) (AID 2282985); details: HepG2 Attagene TRANS reporter, mRNA readout
Chain of Nuclear receptor subfamily 4 group A member 2 (Homo sapiens) (P43354 whole entry, looked up, the tested form may be a part): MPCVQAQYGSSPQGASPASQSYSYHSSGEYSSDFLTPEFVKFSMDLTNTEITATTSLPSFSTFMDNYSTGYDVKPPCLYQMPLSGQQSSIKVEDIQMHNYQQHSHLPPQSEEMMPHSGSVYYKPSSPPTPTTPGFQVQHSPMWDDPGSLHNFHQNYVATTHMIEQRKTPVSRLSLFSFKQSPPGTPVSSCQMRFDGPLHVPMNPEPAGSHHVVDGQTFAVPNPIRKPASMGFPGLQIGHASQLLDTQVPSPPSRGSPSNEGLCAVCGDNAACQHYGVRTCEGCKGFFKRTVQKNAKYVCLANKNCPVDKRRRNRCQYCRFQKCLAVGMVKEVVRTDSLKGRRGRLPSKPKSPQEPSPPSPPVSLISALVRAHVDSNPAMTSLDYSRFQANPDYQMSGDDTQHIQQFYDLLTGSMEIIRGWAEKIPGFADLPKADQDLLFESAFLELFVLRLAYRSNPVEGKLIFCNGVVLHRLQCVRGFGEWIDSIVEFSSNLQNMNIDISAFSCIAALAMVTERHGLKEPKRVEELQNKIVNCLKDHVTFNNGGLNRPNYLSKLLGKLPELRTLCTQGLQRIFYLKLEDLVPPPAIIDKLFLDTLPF
Outline: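 Reporter transcript induction, measured by RT-PCR with fluorescent labelling, HpaI digestion and capillary electrophoresis, after 24 hr dosing of human HepG2 cells transiently expressing an exogenous NR-Gal4 fusion with GAL4-UAS-driven reporters; DMSO as baseline.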

[4] = target: Transcriptional activator Myb (Homo sapiens) (UniProt P10242); assay: ATG_Myb_CIS: Attagene CIS-FACTORIAL HepG2 Assay for human Myeloblastosis (Myb) Proto-Oncogene Transcription Factor (AID 2282986; active = hit-call score of the fitted dose curve at least 0.9, where 1 is the maximum; inactive = score below 0.9); details: HepG2 Attagene CIS-FACTORIAL Myb reporter transcription; actives raise or lower the signal
Chain of Transcriptional activator Myb (Homo sapiens) (P10242 whole entry, looked up): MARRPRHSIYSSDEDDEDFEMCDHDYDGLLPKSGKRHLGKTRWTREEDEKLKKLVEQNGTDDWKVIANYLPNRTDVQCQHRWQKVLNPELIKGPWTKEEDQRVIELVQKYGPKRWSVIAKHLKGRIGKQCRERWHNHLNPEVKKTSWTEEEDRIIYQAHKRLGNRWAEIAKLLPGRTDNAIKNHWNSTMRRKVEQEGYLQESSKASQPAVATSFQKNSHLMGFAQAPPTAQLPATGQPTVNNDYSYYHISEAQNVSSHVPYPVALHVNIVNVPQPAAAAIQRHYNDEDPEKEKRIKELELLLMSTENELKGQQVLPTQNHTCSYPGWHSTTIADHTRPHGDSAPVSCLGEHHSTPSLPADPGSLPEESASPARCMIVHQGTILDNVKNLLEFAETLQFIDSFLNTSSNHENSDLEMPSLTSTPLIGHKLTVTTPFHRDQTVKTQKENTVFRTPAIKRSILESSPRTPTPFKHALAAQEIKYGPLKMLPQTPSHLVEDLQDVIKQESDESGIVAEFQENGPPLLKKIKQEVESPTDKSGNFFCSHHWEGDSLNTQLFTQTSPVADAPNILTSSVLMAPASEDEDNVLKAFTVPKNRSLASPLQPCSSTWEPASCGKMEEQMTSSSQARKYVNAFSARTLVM
Outline: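 Using HepG2 liver cells bearing transiently transfected cis-promoter reporter constructs, the assay measures induction or loss of reporter mRNA after 24 hours of dosing. Detection used fluorescently labeled RT-PCR products separated by capillary electrophoresis.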

[5] = target: Nuclear respiratory factor 1 (Homo sapiens) (UniProt Q16656); assay: ATG_NRF1_CIS: Attagene CIS-FACTORIAL HepG2 Assay for human Nuclear Respiratory Factor 1 (NRF1) Orphan Gene (AID 2282987; active = hit-call score of the fitted dose curve at least 0.9, where 1 is the maximum; inactive = score below 0.9); details: HepG2 NRF1 cis-element reporter, Attagene multiplex; actives raise or lower the signal
Chain of Nuclear respiratory factor 1 (Homo sapiens) (Q16656 whole entry, looked up): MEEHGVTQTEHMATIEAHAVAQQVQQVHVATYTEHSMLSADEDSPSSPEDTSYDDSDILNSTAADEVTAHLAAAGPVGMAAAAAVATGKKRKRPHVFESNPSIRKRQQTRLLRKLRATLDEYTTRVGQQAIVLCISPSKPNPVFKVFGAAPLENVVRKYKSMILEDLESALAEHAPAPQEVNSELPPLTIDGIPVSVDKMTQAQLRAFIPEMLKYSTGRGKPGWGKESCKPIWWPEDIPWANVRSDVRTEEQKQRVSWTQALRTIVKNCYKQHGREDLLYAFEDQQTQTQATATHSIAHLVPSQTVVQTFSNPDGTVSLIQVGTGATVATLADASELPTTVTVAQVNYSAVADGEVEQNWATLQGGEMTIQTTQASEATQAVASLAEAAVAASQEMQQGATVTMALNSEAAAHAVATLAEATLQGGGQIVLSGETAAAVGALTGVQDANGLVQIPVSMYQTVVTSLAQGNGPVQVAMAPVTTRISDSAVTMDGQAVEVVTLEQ
Outline: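 Reporter mRNA induction or loss in HepG2 cells after 24 h dosing; cis-regulated reporter constructs report endogenous transcription-factor activity. Quantified by RT-PCR/capillary electrophoresis fluorescence, DMSO-referenced.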

[6] = target: Hepatocyte nuclear factor 4-alpha (Homo sapiens) (UniProt P41235); assay: ATG_HNF4a_TRANS: Attagene TRANS-FACTORIAL HepG2 Assay for human Hepatocyte Nuclear Factor 4 alpha (HNF4a) (AID 2282982); details: HepG2 HNF4a transactivation reporter, mRNA readout
Chain of Hepatocyte nuclear factor 4-alpha (Homo sapiens) (P41235 whole entry, looked up, the tested form may be a part): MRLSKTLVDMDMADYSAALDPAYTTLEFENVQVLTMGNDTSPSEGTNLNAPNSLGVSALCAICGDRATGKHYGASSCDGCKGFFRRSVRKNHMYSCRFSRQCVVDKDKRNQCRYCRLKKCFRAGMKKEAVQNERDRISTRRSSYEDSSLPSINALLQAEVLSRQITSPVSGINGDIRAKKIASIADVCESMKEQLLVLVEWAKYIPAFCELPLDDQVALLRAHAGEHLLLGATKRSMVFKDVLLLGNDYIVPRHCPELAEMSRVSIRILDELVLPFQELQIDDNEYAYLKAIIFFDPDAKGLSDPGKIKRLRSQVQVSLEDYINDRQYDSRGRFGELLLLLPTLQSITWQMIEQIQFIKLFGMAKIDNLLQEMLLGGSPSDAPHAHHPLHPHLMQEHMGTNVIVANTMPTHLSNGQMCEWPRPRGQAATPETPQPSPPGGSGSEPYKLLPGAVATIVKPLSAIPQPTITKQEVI
Outline: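 Activity of an exogenous HNF4a–Gal4 fusion scored as induced GAL4-UAS reporter transcripts after 24 h chemical exposure of transfected human HepG2 cells. Read-out via RT-PCR with 6-FAM labelling and capillary electrophoresis; rise over DMSO baseline.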

[7] = target: Oxysterols receptor LXR-beta (Homo sapiens) (UniProt P55055); assay: ATG_LXRb_TRANS: Attagene TRANS-FACTORIAL HepG2 Assay for human Liver X Receptor beta (LXRb) (AID 2282981); details: HepG2 Attagene TRANS GAL4-LXRb reporter, mRNA
Chain of Oxysterols receptor LXR-beta (Homo sapiens) (P55055 whole entry, looked up, the tested form may be a part): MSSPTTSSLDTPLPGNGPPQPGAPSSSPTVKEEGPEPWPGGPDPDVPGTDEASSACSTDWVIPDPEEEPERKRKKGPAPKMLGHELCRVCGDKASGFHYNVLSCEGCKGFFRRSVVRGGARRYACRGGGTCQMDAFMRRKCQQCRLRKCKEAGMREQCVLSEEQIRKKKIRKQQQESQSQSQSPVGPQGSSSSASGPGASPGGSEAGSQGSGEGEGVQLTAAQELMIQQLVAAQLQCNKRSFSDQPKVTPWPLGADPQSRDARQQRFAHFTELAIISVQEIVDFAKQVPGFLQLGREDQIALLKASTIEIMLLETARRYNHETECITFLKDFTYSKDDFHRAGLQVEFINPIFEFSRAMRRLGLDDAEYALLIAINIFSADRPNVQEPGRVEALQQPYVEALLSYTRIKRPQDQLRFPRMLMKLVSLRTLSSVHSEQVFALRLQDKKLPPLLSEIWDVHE
Outline: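 After 24 h chemical treatment of transfected HepG2 cells carrying exogenous NR-Gal4 chimeras, reporter mRNA was quantified by fluorescent RT-PCR and capillary electrophoresis; activity taken as increase over DMSO controls.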

[8] = ATG_M_06_TRANS: Attagene TRANS-FACTORIAL HepG2 Assay for M06 Transcription Factor (Internal Marker) (AID 2282983); details: HepG2 Attagene TRANS M06 internal marker reporter;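 also: reporter transcript level by RT-PCR then capillary electrophoresis fluorescence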
Outline: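 Human liver HepG2 cells bearing transiently transfected chimeric NR-GAL4 reporter units were treated with chemicals for 24 h. Total RNA was reverse-transcribed, reporter sequences amplified and labelled, then quantified by capillary electrophoresis. Activity was fitted upward relative to DMSO.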

Measured: AC50

O=C(NS(=O)(=O)/C=C/c1ccccc1)c1ccc(F)cc1Cl
inactive: [1] | [2] | [3] | [4] | [5]

Cn1c(=O)c2c(ncn2C)n(C)c1=O
inactive: [6] | [2] | [3] | [5]

Cc1ccc(S(=O)(=O)O)cc1C
not listed: [7] | [8]
inactive: all other assays above

CCOCCOCCOCCO
inactive: [7] | [3] | [4] | [5]

On1ccccc1=S
inactive: [6] | [8] | [2] | [4] | [5]

Cc1ccc(C)c(O)c1
inactive: [8] | [2] | [5]

O=P(OC(CCl)CCl)(OC(CCl)CCl)OC(CCl)CCl
active: [3] 32 µM
inactive: [1] | [8] | [2] | [5]

CCNc1ccccc1
inactive: [8] | [3] | [4] | [5]

CCOC(=O)CC(CC(=O)OCC)(OC(C)=O)C(=O)OCC
inactive: [1] | [2] | [3] | [5]

O=C1OC(=O)C2C3C=CC(C3)C12 (stereo not given)
inactive: [1] | [6] | [2] | [5]

CCCCCCCCCCCCc1ccccc1
inactive: [1] | [8] | [2] | [4] | [5]

C=CCCCCCCCCC(=O)O
not listed: [6] | [8]
inactive: all other assays above

CC[C@H]1OC(=O)[C@H](C)[C@@H](O[C@H]2C[C@@](C)(OC)[C@@H](O)[C@H](C)O2)[C@H](C)[C@@H](O[C@@H]2O[C@H](C)C[C@H](N(C)C)[C@H]2O)[C@](C)(O)C[C@@H](C)C(=O)[C@H](C)[C@@H](O)[C@]1(C)O
inactive: [7] | [8] | [2] | [5]

C=CC(=C)CCC=C(C)C
not listed: [1] | [4]
inactive: all other assays above

O=C(O)CC(O)C(=O)O (stereo not given)
inactive: [8] | [4] | [5]

Clc1nc(Cl)c(Cl)c(Cl)c1Cl
inactive: [8] | [2] | [3] | [4] | [5]

CC(C)=CCCC(C)CCO (stereo not given)
inactive: [6] | [8] | [2] | [4] | [5]

O=C(O)c1cccc(N(Cc2cccnc2)c2ccc(OC(F)F)c(OC(F)F)c2)c1
inactive: [1] | [6] | [8] | [2] | [5]

CCn1nc(Cc2ccccc2)cc1C1CCN(C[C@H]2C[C@H](N(C)[C@@H](C(=O)O)C(C)C)C[C@@H]2c2cccc(F)c2)CC1
inactive: [5]

Nc1ccc(Nc2ccccc2)cc1
inactive: [7] | [6] | [3] | [5]

CC(=O)OC[C@H]1O[C@@](COC(C)=O)(O[C@H]2O[C@H](COC(C)=O)[C@@H](OC(C)=O)[C@H](OC(C)=O)[C@H]2OC(C)=O)[C@@H](OC(C)=O)[C@@H]1OC(C)=O
inactive: [7] | [6] | [8] | [2] | [5]

CNS(=O)(=O)c1cc(C(=O)N2CCC(CCN3C4CCC3CC(n3c(C)nc5ccccc53)C4)(c3cccc(F)c3)CC2)c(Cl)cc1F (stereo not given)
inactive: [8] | [2] | [3] | [4] | [5]

CC(C)CCO
not listed: [1] | [3]
inactive: all other assays above

COC(=O)c1ccccc1O
active: [1] 25.8 µM | [7] 25.5 µM
not listed: [6]
inactive: all other assays above

CC(=O)OCCC(C)C
inactive: [7] | [8] | [3] | [5]

C[C@](N)(Cc1ccc(O)c(O)c1)C(=O)O
inactive: [6] | [8] | [3] | [4] | [5]
